# Compounds with a hit are over-represented: about 21% of the library has one in this group of screens.
# ELG1 DNA repair: qHTS screen for small molecules that inhibit ELG1-dependent DNA repair in human embryonic kidney (HEK293T) cells expressing luciferase-tagged ELG1; AID 504467, 2011; 330,000 compounds, 2.3% hits; Potency, µM (series often up to 46.1 µM), inactives show at the highest dose activity change, negative = inhibition, hits mostly inhibitors; HEK293T ELG1-luciferase reporter, luminescence, 16 h; DNA damage induced by 5-fluorouridine; also: potency is read from the fitted curve at half-maximal effect; nearly all actives have a fitted effect of over 55% in size
#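 Luminescence from the luciferase reporter, measured 30 min after ONE-Glo reagent at room temperature, was the read-out. Beforehand, 2,000 cells per well were exposed for 16 hr at 37 °C to 5-fluorouridine together with compound or vehicle.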
# TDP1 cell CPT: qHTS for Inhibitors of human tyrosyl-DNA phosphodiesterase 1 (TDP1): qHTS in cells in presence of CPT; AID 686979, 2013; chicken DT40 Tdp1-/-;hTDP1 cells + 20 nM CPT, ATP luminescence, 48 h; 420,000 compounds, 12% hits; Potency, µM (highest dose often 46.2 µM), for inactives: top-dose activity change, negative = growth inhibition, usual class: inhibitors; also: potency is read from the fitted curve at half-maximal effect; nearly all actives have a fitted effect of over 55% in size
#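 Chicken DT40 Tdp1-/- cells complemented with human TDP1, 400 cells/well, exposed to compounds plus 20 nM camptothecin for at least 48 h at 37 C; viability read as ATP content by CellTiter-Glo luminescence.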
# TDP1 cell noCPT: qHTS for Inhibitors of human tyrosyl-DNA phosphodiesterase 1 (TDP1): qHTS in cells in absence of CPT | DT40 Tdp1-/- hTDP1 cells, no CPT, ATP luminescence, 48 h | Potency, µM (series often up to 46.2 µM), for the others: at the highest dose activity change, negative = growth inhibition, actives largely listed as inhibitors | 420,000 compounds, 15% hits | AID 686978, 2013; also: potency is read from the fitted curve at half-maximal effect; nearly all actives have a fitted effect of over 55% in size
#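 Chicken DT40 Tdp1-/- cells complemented with human TDP1, screened without camptothecin (DMSO vehicle only), 400 cells/well. Compounds pin-transferred, cells incubated at 37 °C for at least 48 hr. Growth read as ATP-dependent luminescence (CellTiter-Glo, 30 min at RT).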
# RORg inh: qHTS for inhibitors of ROR gamma transcriptional activity; Drosophila S2 Gal4-RORgamma UAS-luciferase reporter, 20 h; Potency, µM (titrated, usually from 53.6 µM), for inactives: top-dose activity change, negative = inhibition, actives largely listed as inhibitors; 310,000 compounds, 5.4% hits; AID 2551, 2010; also: potency is read from the fitted curve at half-maximal effect; nearly all actives have a fitted effect of over 60% in size
# Target sequence (P51450 whole entry, looked up, the tested form may be a part): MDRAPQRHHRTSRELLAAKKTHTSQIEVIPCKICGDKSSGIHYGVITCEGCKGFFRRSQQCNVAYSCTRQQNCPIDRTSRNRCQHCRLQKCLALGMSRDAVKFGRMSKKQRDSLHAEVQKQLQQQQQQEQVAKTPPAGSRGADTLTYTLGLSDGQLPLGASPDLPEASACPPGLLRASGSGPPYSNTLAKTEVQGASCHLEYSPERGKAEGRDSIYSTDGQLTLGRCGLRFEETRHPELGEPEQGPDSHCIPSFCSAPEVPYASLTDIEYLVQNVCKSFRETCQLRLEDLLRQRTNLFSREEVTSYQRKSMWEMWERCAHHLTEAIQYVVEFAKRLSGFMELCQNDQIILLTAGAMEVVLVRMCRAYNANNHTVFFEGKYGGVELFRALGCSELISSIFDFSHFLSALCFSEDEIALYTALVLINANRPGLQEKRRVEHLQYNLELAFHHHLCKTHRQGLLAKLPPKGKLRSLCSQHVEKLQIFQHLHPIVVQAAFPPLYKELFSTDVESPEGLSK
#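 Read-out: Photinus luciferase luminescence; inhibitors lower reporter signal. Insect Schneider cells with Gal4-ROR gamma fusion under metallothionein promoter, UAS reporter; 700 uM final copper sulfate induction, 20 hr, ambient temperature.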
# IL1B secr inh: qHTS for Inhibitors of Inflammasome Signaling: IL-1-beta AlphaLISA Primary Screen; THP-1 LPS/ATP IL-1B secretion, AlphaLISA, 16 h; active compounds read low; 360,000 compounds, 4.7% hits; AID 743279, 2014; activity change, % at 57.5 µM; in the data active = activity change below about -50%; inconclusive = mostly about -30% to -49%
#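 Secreted IL-1B measured by AlphaLISA bead assay after 16 h compound exposure of THP-1 cells; compounds (final up to 57.5 uM) added 1 h before LPS (250 ng/mL) and ATP (1.25 mM) stimulation; lower signal means less secretion.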
# VP16 counter: VP16 counterscreen qHTS for inhibitors of ROR gamma transcriptional activity; AID 2546, 2010; Potency, µM (titrated, usually from 53.6 µM), without a hit: at the highest dose activity, negative = inhibition, actives largely listed as inhibitors; 310,000 compounds, 3.5% hits; Drosophila S2 Gal4-VP16 UAS-luciferase, luminescence, 20 h;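 also: Gal4-VP16 expression switched on by copper sulfate through the metallothionein promoter; potency is read from the fitted curve at half-maximal effect; nearly all actives have a fitted effect of over 50% in size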
# * marks the source's active call; other numbers are inactive results; ? = inconclusive; nt = not tested or not shown; [ ] = dose if it differs, or a comment. Unless noted, calls follow the shape of the dose curve; as a rule, active = well fitted curve in the direction sought with a large enough effect; inconclusive = small, poorly fitted or top-dose-only effect, or another doubt; inactive = no such curve, though single readings can be large; an effect the other way counts as inactive or inconclusive. % is scaled to controls: 0 for no effect and ±100 for the full control effect.
SMILES,ELG1 DNA repair,TDP1 cell CPT,TDP1 cell noCPT,RORg inh,IL1B secr inh,VP16 counter
Cn1cccc1C(=O)N1CCC2(CC1)CN(c1ccncc1)C2,nt,-21%,?,-17%,nt,6%
O=C(Nc1ccn(CCCNCC2CCCCC2)c(=O)n1)OCc1ccccc1,nt,?,?,nt,-21,nt
O=C(CCn1c(=O)c2cccn2c2ccc(F)cc21)NCCc1ccc(Cl)cc1,nt,?,15µM*,nt,nt,nt
COc1ccc(CNn2c(-c3cccs3)nc3ccccc3c2=O)cc1OC,8.2µM*,7.3µM*,10µM*,32%,-79*,-16%
COc1cc2cc(CN(Cc3cccnc3)C(=O)Nc3ccccc3)c(=O)[nH]c2cc1OC,7.3µM*,?,?,1%,?,4%
CC(C)c1ccc(NC(=S)NN2C(C)CCCC2C)cc1 (stereo not given),-7%,-2%,-16%,1.6µM*,99,6.3µM*
COc1ccc(-c2noc(CCC(=O)N3CCN(c4cccc(OC)c4)CC3)n2)cc1,26µM*,?,16µM*,nt,-18,nt
COc1ccc(-c2nnc(-c3cc(OC)c(OC)c(OC)c3)o2)cc1OC,23µM*,15µM*,15µM*,9%,nt,2%
COc1cnn(-c2ccccc2)c(=O)c1SCc1ccc(Cl)c(Cl)c1,-14%,-20%,?,-14%,?,7%
COCCNc1nc2cc(-c3cccc(Cl)c3)sc2c(=O)n1C,nt,?,?,nt,14,nt
CCc1ccccc1NC(=O)N[C@H](C(=O)O)C(C)CC (stereo not given in full),2%,?,15µM*,-3%,20,-7%
Fc1cccc(CCN2CCNC[C@H]2Cc2cccc3ccccc23)c1,14%,?,?,nt,-60*,nt
Cc1ccccc1C(=O)NCC(=O)OC(C)C(=O)NC(C)CCc1ccccc1 (stereo not given),2%,-21%,?,nt,-4,nt
C=CCn1c(SCC(=O)c2ccc(O)c(O)c2)nnc1-c1cccc(C)c1,6%,16µM*,18µM*,nt,-17,nt
COc1ccc(OC)c(CNC(=O)CSc2c3c(nc4cc(Cl)ccc24)CCCC3)c1,nt,16µM*,23µM*,nt,nt,nt
COC(=O)/C=C/c1ccc2c(c1)S(=O)(=O)N(C1CCCC1)[C@H]2CC(=O)OC,nt,0.63µM*,?,nt,nt,nt
Cc1ccc(N2C(=O)C(Cl)=C(N3CCCCCC3)C2=O)c(C)c1,-6%,?,15µM*,31%,?,-18%
COc1cc(C2C(C#N)=C(C)NC3=C2C(=O)c2ccccc23)cc(OC)c1OC (stereo not given),-20%,1µM*,0.58µM*,-5%,50,15%
Clc1ccc(NC2(c3nnnn3C3CCCCC3)CCCCC2)cc1,11%,18µM*,21µM*,9%,3,-6%
COc1cc(/C=C2\SC(=Nc3ccc(O)cc3)NC2=O)cc(OC)c1O,-27%,21µM*,5.2µM*,2%,91,0%
Cc1ccc(C)c(OCC(=O)N(C)CC(=O)Nc2ccc(Cl)c(C(F)(F)F)c2)c1,1%,?,?,nt,-13,nt
CCOC(=O)CNC(=O)C1CCCCC1,nt,-7%,0%,nt,nt,nt
COc1ccc(CNC(=O)c2ccc(CS(=O)Cc3ccc(Cl)cc3)o2)cc1 (stereo not given),-6%,-2%,11%,14%,6,12%
Cc1ccc(S(=O)(=O)N/N=C/c2cccc3c2OCCO3)cc1,-4%,?,-37%,?,23,-4%
CCCCNC(=O)C(C#N)c1nc2ccccc2nc1N1CCN(Cc2ccc3c(c2)OCO3)CC1 (stereo not given),nt,-6%,-7%,nt,0,nt
SMILES,ELG1 DNA repair,TDP1 cell CPT,TDP1 cell noCPT,RORg inh,IL1B secr inh,VP16 counter
O=C(c1cc(-c2ccccn2)nc2ccc(Br)cc12)N1CCN(S(=O)(=O)c2ccccc2)CC1,?,?,?,-3%,50,1%
COc1cc(CNc2ccc(N3CCN(C(C)=O)CC3)cc2)ccc1OCc1ccc(F)cc1,?,?,16µM*,?,-19,-6%
COc1ccc(C2NC(=O)NC(c3ccccc3)=C2c2nc3ccccc3s2)cc1 (stereo not given),?,14µM*,?,1%,?,-7%
CCc1ccc(OCC(=O)Nc2cc(-c3ccc(C)cc3)no2)cc1,nt,-16%,-3%,nt,nt,nt
CCOc1ccc(NC(=O)c2cc([N+](=O)[O-])ccc2N2CCOCC2)cc1,0%,?,?,nt,3,nt
C=CCn1c(SCC(=O)O)nnc1-c1ccc(C(C)(C)C)cc1,0%,-12%,?,14µM*,27,?
CC(C)CN1CN(Cc2ccco2)CNC1=S,11%,-22%,-3%,2.2µM*,20,?
COc1c(Cl)cnn(-c2ccc(Cl)c(Cl)c2)c1=O,10%,3%,-4%,6%,-98*,0%
CCN(CC)C(=S)SCC(=O)c1ccccc1,?,?,?,6%,-9,-7%
CCC(C)C(NC(=O)C(Cc1ccc(O)cc1)NC(=O)C(N)C(C)C)C(=O)NC(Cc1cnc[nH]1)C(=O)N1CCCC1C(=O)NC(Cc1ccccc1)C(=O)O (stereo not given),nt,nt,nt,-1%,nt,-6%
COCCn1ccc2c(OCC(=O)Nc3ccccc3OC)cccc2c1=O,?,18µM*,21µM*,nt,?,nt
COc1ccc(COC(=O)c2[nH]c3c(c2C)C(=O)CC(c2ccc(OC)c(OC)c2)C3)cc1 (stereo not given),nt,9.2µM*,6.5µM*,nt,nt,nt
CN(CC(=O)Oc1ccc(-c2nnco2)cc1)S(=O)(=O)c1ccc(F)cc1,10%,7%,-3%,nt,8,nt
CC1CN(C(=O)/C=C/c2ccc(SC(F)F)cc2)CC(C)O1 (stereo not given),-16%,?,13µM*,7%,-5,14%
CCCCCCn1nc(C(=O)N(CCCC)c2c(N)n(CCC)c(=O)[nH]c2=O)c2ccccc2c1=O,-5%,-23%,-25%,nt,-11,nt
Cc1ccc(Sc2ccc(NC(=O)CCl)cc2)cc1C,16%,23µM*,?,?,-79*,?
Cc1ccccc1Nc1nc(N)nc(COC(=O)c2ccc3c(c2)OCCO3)n1,nt,-26%,?,nt,-13,nt
COc1cccc(C=NNc2nc3ccccc3s2)c1OC,nt,2%,?,nt,25,nt

# High-throughput results: PubChem, National Center for Advancing Translational Sciences (NCATS)
